Assay results: paper PMC4552634, “A New Set of Chemical Starting Points with Plasmodium falciparum Transmission-Blocking Potential for Antimalarial Drug Discovery” (PLoS ONE, 2015)
About 3,200 (25%) of roughly 13,000 compounds showed an effect of 50% or more. Some of the results follow.

These molecules were tested on P. falciparum stage V gametocytes. Details: 48 h, 5 µM; inhibitor.
Design: BacTiter-Glo ATP luminescence viability of purified stage V gametocytes in 384-well plates, per cent inhibition versus DMSO
With `Cc1ccc(C2CCN(CCCCNC(=O)c3ccc(-c4ccc(C#N)cc4)cc3)CC2)c(O)c1` [TCMDC-138658] the “% Inhibition” value was -70.86%.
In the case of `COc1ccc(-c2nc3c4cc(I)ccc4c4ccccc4c3[nH]2)cc1` [TCMDC-124198], the “% Inhibition” value is reported as -15.52%.
With `CN1CCc2cc(CN3CC4(C)CC3CC(C)(C)C4)c(O)cc2C(c2ccccc2)C1` (stereo not drawn) [TCMDC-131903] the “% Inhibition” value was -50.67%.
With `Cc1nc(N)nc(N)c1-c1ccc(Cl)cc1` [TCMDC-138984] the “% Inhibition” value was -0.9845%.
With `c1ccc(Oc2ccc(Nc3ccnc4cc(-c5ccc(CN6CCCCC6)o5)ccc34)cc2)nc1` [TCMDC-138422] the “% Inhibition” value was -0.3034%.
For `COc1ccc(C(=O)NC2CCN(c3ccnc4cc(Cl)ccc34)C2)cc1` (centres unmarked) [TCMDC-133648], the “% Inhibition” value was 42.46%.
`CN(CCc1ccccc1)c1ncc(-c2ccccc2CNCc2ccccc2O)cn1` [TCMDC-132575] was tested, and the “% Inhibition” value was 53.28%.
For `CNC(=O)COc1cc(C)c(C2CCN(CCCCNC(=O)c3ccc(-c4ccc(C(F)(F)F)cc4)cc3)CC2)cc1C` [TCMDC-138846], the “% Inhibition” value was 42.45%.
`Fc1ccc2cc(C=Cc3ccncc3)[nH]c2c1` [TCMDC-137494] was tested, and the “% Inhibition” value was -53.7%.
With `CCCC1(C)CSc2ccccc2C(c2ccccc2)N1` (centres unmarked) [TCMDC-137314] the “% Inhibition” value was 11.78%.
For `O=C(/C=C/c1ccc(Cl)c(Cl)c1)N1CCC(CN2CCC(c3c[nH]c4cc(C(F)(F)F)ccc34)CC2)CC1` [TCMDC-139860], the “% Inhibition” value was 22.64%.
In the case of `CC(C)Oc1ccc2ccccc2c1CNCCCCCCNCc1c(OC(C)C)ccc2ccccc12` [TCMDC-137965], the “% Inhibition” value is reported as 107.1%.
With `O=C(Nc1cc(Cl)ccc1O)c1cnn2c(C(F)(F)F)cc(-c3cccs3)nc12` [TCMDC-125807] the “% Inhibition” value was -56.02%.
With `CS(=O)(=O)CCNCc1cccc(-c2cc3c(Nc4ccc(OCc5cccc(F)c5)c(Cl)c4)ncnc3s2)c1` [TCMDC-134654] the “% Inhibition” value was -64.99%.
`CCc1cc(-c2onc(C(F)(F)F)c2-c2ccccc2)c(O)cc1OC` [TCMDC-124464] was tested, and the “% Inhibition” value was 25.65%.
In the case of `CC(=O)Nc1ccc(OCCCCN(Cc2ccccc2C(F)(F)F)c2ccc(C(F)(F)F)c(C#N)c2)c(Cl)c1` [TCMDC-133358], the “% Inhibition” value is reported as 47.4%.
With `Oc1ccc2[nH]c(-c3ccc(F)cc3F)nc2c1CN1CCC(O)(c2ccccc2)CC1` [TCMDC-136532] the “% Inhibition” value was -67.95%.
In the case of `O=C(/C=C/c1ccc(Cl)c(Cl)c1)NCCCCCCN1CCN(C(=O)Nc2ccc(Cl)c(Cl)c2)CC1` [TCMDC-135835], the “% Inhibition” value is reported as 30.42%.
`COc1ccc2c(c1)CC(C)(C)NC2CCCCCCCCC1NC(C)(C)Cc2cc(OC)ccc21` (centres unmarked) [TCMDC-137935] was tested, and the “% Inhibition” value was 92.87%.
In the case of `CC1CCCCC1N(C)C1CCN(CCCNC(=O)C=Cc2ccc(Cl)cc2Cl)CC1` (centres unmarked) [TCMDC-124444], the “% Inhibition” value is reported as 93.47%.
`COc1cc(F)c2ncc(Cl)c(CCN3CCC(NCc4ccc5c(c4)NC(=O)CS5)CC3)c2c1` [TCMDC-135620] was tested, and the “% Inhibition” value was 12.4%.
With `COc1ccccc1-n1c(-c2ccc3ccccc3c2)csc1=NC(=O)c1ccccc1` [TCMDC-125668] the “% Inhibition” value was -1.763%.
`COc1cc2nc(NCc3cccc(CNC(=O)c4ccc(-c5ccc(C(C)=O)cc5)cc4)c3)nc(N)c2cc1OC.O=C(O)C(F)(F)F` [TCMDC-138177] was tested, and the “% Inhibition” value was 117.9%.
In the case of `Cc1ccc([S+]([O-])Cc2ccc(Cl)cc2)cc1` (centres unmarked) [TCMDC-131393], the “% Inhibition” value is reported as 8.887%.
`C#CCCC(=O)Nc1cccc(-c2cccc(-c3nc4c(C)cccc4[nH]3)c2)c1` [TCMDC-136857] was tested, and the “% Inhibition” value was 61.5%.
For `CS(=O)(=O)Cc1cccc(Nc2ncc(Cl)c(Nc3cccnc3C(N)=O)n2)c1` [TCMDC-134166], the “% Inhibition” value was -54.44%.
For `CCCN1CCN(CCCNC(=O)c2cc3c(-c4ccc(Cl)cc4)nn(C)c3s2)CC1` [TCMDC-124731], the “% Inhibition” value was 12.34%.
With `CN1CCN(Cc2ccc(-c3ccc4c(Nc5ccc(Oc6ccccc6)cc5)ccnc4c3)o2)CC1` [TCMDC-138402] the “% Inhibition” value was 53.53%.
For `Cc1cc(Nc2cccc(Cl)c2)nc2ccc(NC(=O)c3ccc(=O)[nH]c3)cc12` [TCMDC-125285], the “% Inhibition” value was -92.28%.
For `CCCCCCCc1c(C)[nH]c2cc(OC)ccc2c1=O` [TCMDC-137173], the “% Inhibition” value was 75.71%.
`Cc1ccc(NC(=O)Nc2cccc(Cl)c2)cc1-c1ccc(C(=O)Nc2ccncc2)cc1` [TCMDC-133699] was tested, and the “% Inhibition” value was 10.77%.
`COC(=O)Nc1cc(C(F)(F)F)ccc1N1CCC(CNS(=O)(=O)c2ccc(OC)cc2)CC1` [TCMDC-134157] was tested, and the “% Inhibition” value was 29.26%.
In the case of `O=C(Nc1ccc(-c2ccc(CN3CCNCC3)cc2)cc1)c1cccc(Cl)c1` [TCMDC-132590], the “% Inhibition” value is reported as 87.95%.
In the case of `O=C(Nc1ccc(-c2cccc(-c3nc4ccc(C(F)(F)F)cc4[nH]3)c2)cc1)c1ccncc1` [TCMDC-136964], the “% Inhibition” value is reported as -22.85%.
In the case of `COc1ccc(CCN2CCC(CN(C)Cc3cnn(-c4ccccc4)c3)CC2)cc1` [TCMDC-124632], the “% Inhibition” value is reported as -8.037%.
With `COc1ccc(-c2ccc(NC(=O)c3ccc(F)cc3)cc2)cc1CN1CCCN(C)CC1` [TCMDC-132514] the “% Inhibition” value was 15.06%.
In the case of `NC1CCCN(Cc2cccc(-c3ccc(-c4nc5ccccc5[nH]4)cc3)c2)C1` (centres unmarked) [TCMDC-133848], the “% Inhibition” value is reported as 22.08%.
With `COc1ccc(NC(=O)CSc2nc(-c3ccccc3Cl)ns2)cc1` [TCMDC-123543] the “% Inhibition” value was 61.96%.
For `Cn1cncc1C(=O)Nc1cccc(-c2cccc(-c3nc4ccc(F)cc4[nH]3)c2)c1` [TCMDC-137058], the “% Inhibition” value was 82.61%.
In the case of `CN1CCCC1CCNCc1cccc(-c2cnc(N3CCCC(C)(C)C3)nc2)c1` (centres unmarked) [TCMDC-133144], the “% Inhibition” value is reported as 90.28%.
In the case of `CC(C)CCNC(=N)Nc1ccc(OCCCCCOc2ccc(NC(=N)NCCC(C)C)cc2)cc1` [TCMDC-137614], the “% Inhibition” value is reported as 113.6%.
